Compound activity deposited in PubChem by several laboratories.
NCOA1 inh = SRC1 coactivator transcriptional activity inhibitors, primary screen, cell-based, luminescence; inhibition, % at 3.6 µM; Nuclear receptor coactivator 1 (Homo sapiens), Q15788; HEK293 GAL4-SRC1 luciferase reporter; 360,000 compounds, 0.12% hits;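 active means inhibition above the campaign mean plus 3 SD, with each screening campaign given its own cutoff, cut at about 60% in these data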
NR5A2 inv ag = LRH-1 (NR5A2) inverse agonists, primary screen, cell-based, luminescence, HEK293T, StAR-luciferase reporter | Nuclear receptor subfamily 5 group A member 2 (Homo sapiens), O00482 | 360,000 compounds, 0.13% hits | LRH-1 transfected, 24 h | AID 602396, 2012 | inhibition, % at 3.6 µM;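 active means inhibition above the mean inhibition of all tested compounds plus 3 SD, cut at about 73% in these data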
NR2F2 inh = NR2F2 transcriptional activity inhibitors, primary screen, cell-based, luciferase reporter, HEK293T, luminescence; COUP transcription factor 2 (Homo sapiens), P24468; HEK293T NGFI-A luciferase reporter; 370,000 compounds, 0.7% hits; inhibition, % at 8.6 µM;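 active means inhibition above a per-plate cutoff, mean inhibition of test wells between control levels plus 3 SD, cut at about 38% in these data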;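 further: cells cotransfected with COUP-TFII expression vector driving the NGFI-A reporter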
SRC2 inh = inhibition of GAL4-SRC2 driven luciferase reporter, primary screen, SRC2 inhibitor project, cell-based, luminescence. Nuclear receptor coactivator 2 (Homo sapiens), Q15596. HEK293 GAL4-SRC2 luciferase reporter. inhibition, % at 9 µM. 370,000 compounds, 0.17% hits. AID 651957, 2012;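 active means inhibition above the mean inhibition of all tested compounds plus 3 SD, set per campaign, cut at about 52% in these data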
Gli-Sufu antag = Gli-Sufu pathway antagonists, primary screen, luciferase luminescence, Sufu-KO-LIGHT cells, uHTS; Sufu-KO-LIGHT fibroblasts, Gli luciferase reporter luminescence; inhibition, % at 5 µM; 340,000 compounds, 0.74% hits; AID 588413, 2011;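 active means inhibition above about 55%, limit read from the data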
NCOA3 inh = SRC3 coactivator transcriptional activity inhibitors, primary screen, cell-based, luminescence; Nuclear receptor coactivator 3 (Homo sapiens), Q9Y6Q9; HEK293 GAL4-SRC3 luciferase reporter; inhibition, % at 3.6 µM; 360,000 compounds, 0.17% hits; AID 588352, 2011;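 active means inhibition above a per-campaign cutoff, the mean of all compounds plus 3 SD, cut at about 60% in these data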;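 further: higher means less SRC3-driven luciferase light from the GAL4 reporter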
Each line names hits and unclear results; the compound was inactive in the other large screens. Hits are enriched below; roughly 1.3% of the tested compounds scored in any of these assays.

N#Cc1sc2nccc(Nc3ccccc3)c2c1N	NCOA1 inh 72.5, NCOA3 inh 64.1
O=S1(=O)c2ccc(Br)cc2OCCC2CCCCN21 (stereo unspecified)	none (no result: NCOA1 inh, NR5A2 inv ag, Gli-Sufu antag, NCOA3 inh)
CCn1c(Cc2cccs2)nnc1SCC(=O)Nc1ccccc1-c1ccccc1	none (no result: NCOA1 inh, NR5A2 inv ag, Gli-Sufu antag, NCOA3 inh)
OC1(c2ccc(OC(F)F)cc2)CSC(=Nc2cccnc2)N1C1CC1 (stereo unspecified)	NR2F2 inh 57.5
Cc1c(C(=O)NCc2cccc(Cl)c2)sc(=O)n1Cc1ccc(C(=O)N(C)C)cc1	none (no result: Gli-Sufu antag)
COc1ccc(NC(=O)Cc2ccc(Cl)c(Cl)c2)cn1	none
N#Cc1c([N+](=O)[O-])cc([N+](=O)[O-])cc1S(=O)(=O)Cc1ccccc1	SRC2 inh 61
CS(=O)(=O)N1CCc2cc(-c3csc(NC(=O)C(c4ccccc4)c4ccccc4)n3)ccc21	none
Cc1nc2c(O)c3c(c(O)c2nc1C)C1C=CC3CC1	NCOA1 inh 89, NR5A2 inv ag 95, SRC2 inh 62, NCOA3 inh 91
Cc1ccc(S(=O)(=O)N(C)C)cc1NC(=S)NC(=O)C12CC3CC(CC(C3)C1)C2	Gli-Sufu antag 66
COc1ccc([C@H]2OC(=O)C[C@H]2C(=O)N2CCN(c3ccccc3C(F)(F)F)CC2)cc1OC	none (no result: NCOA1 inh, NR5A2 inv ag, Gli-Sufu antag, NCOA3 inh)
CCCCN(CC)Cc1ccc(CNC(=S)Nc2ccc(C)cc2Cl)o1	SRC2 inh 53
Cc1c(C(=O)N(Cc2ccccc2)C2CCS(=O)(=O)C2)oc2ccccc12 (stereo unspecified)	none
COc1ccc(N(C(=O)CCl)C(C(=O)NC2CCCCC2)c2cccnc2)cc1 (stereo unspecified)	SRC2 inh 62.9, NCOA3 inh 69.5
O=C(CCl)N=c1sccn1Cc1ccc(Cl)cc1Cl	Gli-Sufu antag 95
COc1ccc(CN2CN3Cc4cc(F)ccc4C3CS2(=O)=O)cc1 (stereo unspecified)	none (no result: NCOA1 inh, NR5A2 inv ag, Gli-Sufu antag, NCOA3 inh)
COC(=O)C1CN(C2CCCC2)CCS(=O)(=O)N1Cc1ccc(Cl)cc1 (stereo unspecified)	none (no result: NCOA1 inh, NR5A2 inv ag, Gli-Sufu antag, NCOA3 inh)
COC(=O)c1cccc(Cn2ccc3ccc(-c4ccc5ccn(C(=O)c6cccc(OC)c6)c5c4)cc32)c1	none (no result: NCOA1 inh, NR5A2 inv ag, Gli-Sufu antag, NCOA3 inh)
O=C(NC1CCCCC1)C(c1cccnc1)N(C(=O)CCl)c1ccccc1Cl (stereo unspecified)	SRC2 inh 58.7
COc1ccc(S(=O)(=O)N2CCOCC2)cc1NC(=O)CCNC(=O)c1ccc(Br)cc1	NR5A2 inv ag 82, SRC2 inh 57
COc1ccc(-c2nnc(SCC(=O)NN=C(C)c3cccc4ccccc34)n2-c2ccc(C)cc2)cc1	none (no result: NCOA1 inh, NR5A2 inv ag, Gli-Sufu antag, NCOA3 inh)
Cc1cccc(C)c1NS(=O)(=O)c1ccc(-c2cnc(C3CC3)o2)cc1	Gli-Sufu antag 57.1
CCOC(=O)N=Nc1c2ccccc2c2nc3no[nH]c3nc12	Gli-Sufu antag 97, NCOA3 inh 89
O=C(NC1CCCCC1)C(c1ccc(F)cc1)N(CCCN1CCOCC1)C(=O)c1ccc(CN2CCOCC2)o1 (stereo unspecified)	NCOA1 inh 93.0
COc1ccc(OC)c(NC(=O)CSc2nnc(CNC(=O)c3ccccc3F)o2)c1	none
Cc1nc(-c2cccc(NC(=O)c3ccco3)c2)cs1	none
CN(C)C(CNc1ncnc2sccc12)c1ccccc1 (stereo unspecified)	none
Cc1ccc(Nc2nc(-c3ccc(O)c(O)c3)cs2)nc1	Gli-Sufu antag 64 (no result: NCOA1 inh, NR5A2 inv ag, NCOA3 inh)
O=S(=O)(c1cc2ccccc2s1)n1c(CN2CCOCC2)nc2ccccc21	none (no result: NCOA1 inh, NR5A2 inv ag, Gli-Sufu antag, NCOA3 inh)
CCCCN(CC)Cc1ccc(CNC(=S)Nc2c(C)cc(C)cc2C)o1	none
